Assay results taken from the supplement of paper PMC10849652.
About 8,800 targets were measured; listed, in parts, are those with a hit and a random draw of the rest. About 0.5% of all pairs of compound and target were hits.

What was measured:
Assay in all cases: log2 fold change, soluble protein after heating vs DMSO (PISA); higher = thermal stabilisation; K562 lysate, 10 uM; active = over 0.2 and 3.5 SD of the protein, either way, in both replicates (recomputed)
lapatinib = compound: CS(=O)(=O)CCNCc1ccc(-c2ccc3ncnc(Nc4ccc(OCc5cccc(F)c5)c(Cl)c4)c3c2)o1 [lapatinib]
Procedure, shortened: (§1)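 The values are log-two fold changes in thermal stability compared with solvent controls and come from duplicates. They were obtained by TMTpro 16plex LC-MS/MS, with channel sums equalised, on the supernatant after 21,000xg for 90 min. That supernatant came from crude K562 extract at 1 mg/mL protein treated with 10 μM compound for 30 min, heated for 3 min across 48°C-58°C, pooled and brought to 0.5% NP-40 at 4°C.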

pictilisib = compound: CS(=O)(=O)N1CCN(Cc2cc3nc(-c4cccc5[nH]ncc45)nc(N4CCOCC4)c3s2)CC1 [pictilisib]
Procedure, shortened: as §1

crizotinib = compound: C[C@@H](Oc1cc(-c2cnn(C3CCNCC3)c2)cnc1N)c1c(Cl)ccc(F)c1Cl [crizotinib]
Procedure, shortened: as §1

[1] = compound: C[C@H](C1=CC=C(C=C1)C(=O)NC2=C3C=CNC3=NC=C2)N
Procedure, shortened: as §1

duvelisib = compound: C[C@H](Nc1ncnc2nc[nH]c12)c1cc2cccc(Cl)c2c(=O)n1-c1ccccc1 [duvelisib]
Procedure, shortened: as §1

gandotinib = compound: Cc1cc(Nc2cc(CN3CCOCC3)c3nc(C)c(Cc4ccc(Cl)cc4F)n3n2)n[nH]1 [gandotinib]
Procedure, shortened: as §1

tozasertib = compound: Cc1cc(Nc2cc(N3CCN(C)CC3)nc(Sc3ccc(NC(=O)C4CC4)cc3)n2)n[nH]1 [tozasertib]
Procedure, shortened: as §1

doramapimod = compound: Cc1ccc(-n2nc(C(C)(C)C)cc2NC(=O)Nc2ccc(OCCN3CCOCC3)c3ccccc23)cc1 [doramapimod]
Procedure, shortened: as §1

bafetinib = compound: Cc1ccc(NC(=O)c2ccc(CN3CC[C@H](N(C)C)C3)c(C(F)(F)F)c2)cc1Nc1nccc(-c2cncnc2)n1 [bafetinib]
Procedure, shortened: as §1

[2] = compound: Cc1cccc(CC(=O)N2CCc3c2ccc(-c2cn(C)c4ncnc(N)c24)c3F)n1
Procedure, shortened: as §1

Measured: log2 fold change

ACSL4 (UniProt O60488)
inactive: lapatinib 0.008 | pictilisib 0.028 | crizotinib -0.042 | [1] -0.016 | duvelisib 0.026 | gandotinib -0.065 | tozasertib 0.002 | doramapimod 0.025 | bafetinib -0.093 | [2] -0.003

ANKRD52 (UniProt Q8NB46)
inactive: lapatinib -0.133 | pictilisib -0.036 | crizotinib -0.11 | [1] -0.004 | duvelisib 0.01 | gandotinib 0.012 | tozasertib 0 | doramapimod 0.001 | bafetinib -0.071 | [2] 0.034

ALDH6A1 (UniProt Q02252)
Chain of UniProt Q02252 (Q02252 whole entry, looked up): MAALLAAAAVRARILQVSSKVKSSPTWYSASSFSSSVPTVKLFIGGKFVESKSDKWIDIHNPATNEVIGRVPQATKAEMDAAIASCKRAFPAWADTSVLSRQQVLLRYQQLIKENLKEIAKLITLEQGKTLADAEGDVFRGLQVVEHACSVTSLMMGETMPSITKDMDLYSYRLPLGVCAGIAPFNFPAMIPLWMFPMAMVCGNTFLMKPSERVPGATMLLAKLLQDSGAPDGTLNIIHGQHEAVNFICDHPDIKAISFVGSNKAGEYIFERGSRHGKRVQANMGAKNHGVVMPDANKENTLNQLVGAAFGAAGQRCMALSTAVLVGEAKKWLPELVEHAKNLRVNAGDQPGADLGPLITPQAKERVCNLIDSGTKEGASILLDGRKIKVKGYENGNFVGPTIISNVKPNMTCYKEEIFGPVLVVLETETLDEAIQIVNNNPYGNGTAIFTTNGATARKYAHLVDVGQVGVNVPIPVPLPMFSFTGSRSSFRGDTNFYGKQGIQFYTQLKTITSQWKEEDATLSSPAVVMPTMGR
inactive: lapatinib -0.04 | pictilisib -0.028 | crizotinib -0.023 | [1] -0.032 | duvelisib 0.073 | gandotinib -0.033 | tozasertib 0.021 | doramapimod -0.017 | bafetinib 0.122 | [2] -0.001

AMMECR1 (UniProt Q9Y4X0)
inactive: lapatinib 0.005 | pictilisib -0.013 | crizotinib -0.011 | [1] -0.027 | duvelisib 0.022 | gandotinib -0.019 | tozasertib 0.039 | doramapimod -0.009 | bafetinib -0.04 | [2] 0.037

ANXA1 (UniProt P04083)
inactive: lapatinib 0.005 | pictilisib 0.013 | crizotinib 0.018 | [1] -0.013 | duvelisib 0.016 | gandotinib -0.005 | tozasertib 0.012 | doramapimod 0.008 | bafetinib 0.038 | [2] 0.028

AIFM2 (UniProt Q9BRQ8)
Chain of UniProt Q9BRQ8 (Q9BRQ8 whole entry, looked up): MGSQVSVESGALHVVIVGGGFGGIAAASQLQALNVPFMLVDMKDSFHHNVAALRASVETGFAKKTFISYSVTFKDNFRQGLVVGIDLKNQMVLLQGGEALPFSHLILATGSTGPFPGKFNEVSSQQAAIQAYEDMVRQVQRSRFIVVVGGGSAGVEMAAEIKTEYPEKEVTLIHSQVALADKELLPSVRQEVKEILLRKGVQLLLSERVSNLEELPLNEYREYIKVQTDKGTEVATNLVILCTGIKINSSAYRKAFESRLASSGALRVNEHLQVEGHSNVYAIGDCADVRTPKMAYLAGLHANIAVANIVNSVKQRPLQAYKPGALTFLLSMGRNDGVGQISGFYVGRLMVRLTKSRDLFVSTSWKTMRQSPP
active: gandotinib 0.507
inactive: lapatinib 0.132 | pictilisib -0.024 | crizotinib 0.06 | [1] -0.143 | duvelisib 0.004 | tozasertib -0.014 | doramapimod 0.307 | bafetinib 0.086 | [2] 0.089

ASPH (UniProt Q12797)
Chain of UniProt Q12797 (Q12797 whole entry, looked up): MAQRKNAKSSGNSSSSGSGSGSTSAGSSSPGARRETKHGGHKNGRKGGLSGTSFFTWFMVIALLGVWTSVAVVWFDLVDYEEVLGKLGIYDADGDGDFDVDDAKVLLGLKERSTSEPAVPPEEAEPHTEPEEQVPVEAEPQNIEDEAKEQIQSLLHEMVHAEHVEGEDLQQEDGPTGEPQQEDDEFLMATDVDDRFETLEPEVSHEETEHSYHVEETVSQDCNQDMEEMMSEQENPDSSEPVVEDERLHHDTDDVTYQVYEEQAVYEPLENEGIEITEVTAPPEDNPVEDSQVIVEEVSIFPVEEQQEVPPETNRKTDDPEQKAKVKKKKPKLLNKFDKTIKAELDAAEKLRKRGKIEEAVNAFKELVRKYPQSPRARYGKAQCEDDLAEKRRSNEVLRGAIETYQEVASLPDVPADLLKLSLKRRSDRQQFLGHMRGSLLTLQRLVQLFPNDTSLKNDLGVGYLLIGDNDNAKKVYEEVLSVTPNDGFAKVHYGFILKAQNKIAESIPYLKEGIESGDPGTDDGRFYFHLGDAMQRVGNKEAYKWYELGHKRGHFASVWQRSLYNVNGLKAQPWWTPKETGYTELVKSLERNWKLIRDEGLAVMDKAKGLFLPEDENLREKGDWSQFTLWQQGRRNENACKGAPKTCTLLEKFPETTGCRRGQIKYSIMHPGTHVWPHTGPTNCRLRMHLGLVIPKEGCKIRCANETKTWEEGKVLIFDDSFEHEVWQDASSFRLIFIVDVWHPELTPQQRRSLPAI
inactive: lapatinib -0.035 | pictilisib -0.012 | crizotinib -0.025 | [1] 0.048 | duvelisib -0.022 | gandotinib -0.04 | tozasertib 0.037 | doramapimod 0.008 | bafetinib 0.029 | [2] 0.005

ACAT1 (UniProt P24752)
inactive: lapatinib -0.024 | pictilisib -0.013 | crizotinib 0.029 | [1] -0.018 | duvelisib -0.016 | gandotinib 0.03 | tozasertib -0.009 | doramapimod -0.005 | bafetinib 0.026 | [2] 0.008

ALDH5A1 isoform 2 (UniProt P51649)
Chain of UniProt P51649 (P51649 whole entry, looked up): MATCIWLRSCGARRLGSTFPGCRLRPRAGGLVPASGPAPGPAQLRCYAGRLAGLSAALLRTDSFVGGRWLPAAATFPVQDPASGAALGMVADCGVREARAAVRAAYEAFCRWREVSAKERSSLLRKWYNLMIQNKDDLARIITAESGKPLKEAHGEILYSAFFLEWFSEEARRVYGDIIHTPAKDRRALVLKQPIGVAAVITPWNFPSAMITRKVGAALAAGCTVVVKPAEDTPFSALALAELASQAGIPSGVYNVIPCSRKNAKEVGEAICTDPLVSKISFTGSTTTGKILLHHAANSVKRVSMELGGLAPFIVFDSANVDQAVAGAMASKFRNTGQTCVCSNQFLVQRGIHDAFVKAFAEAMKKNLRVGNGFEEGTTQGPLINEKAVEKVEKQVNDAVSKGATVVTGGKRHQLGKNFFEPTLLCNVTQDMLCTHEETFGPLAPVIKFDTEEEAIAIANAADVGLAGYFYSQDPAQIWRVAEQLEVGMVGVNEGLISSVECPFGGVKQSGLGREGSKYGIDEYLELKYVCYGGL
inactive: lapatinib -0.012 | pictilisib -0.049 | crizotinib -0.044 | [1] 0 | duvelisib -0.056 | gandotinib -0.059 | tozasertib 0.005 | doramapimod -0.011 | bafetinib 0.008 | [2] -0.035

AMPD3 isoform 4 (UniProt Q01432)
inactive: lapatinib 0.037 | pictilisib -0.015 | crizotinib 0.014 | [1] 0.109 | duvelisib -0.053 | gandotinib -0.057 | tozasertib 0.001 | doramapimod 0.002 | bafetinib -0.002 | [2] -0.047

ABCA3 (UniProt Q99758)
active: crizotinib -0.469
inactive: lapatinib 0.025 | pictilisib -0.028 | [1] -0.156 | duvelisib 0.061 | gandotinib 0.113 | tozasertib -0.16 | doramapimod 0.203 | bafetinib -0.006 | [2] -0.075

AKAP11 (UniProt Q9UKA4)
inactive: lapatinib 0.021 | pictilisib -0.08 | crizotinib 0.025 | [1] -0.02 | duvelisib 0.015 | gandotinib -0.176 | tozasertib 0.061 | doramapimod -0.036 | bafetinib -0.084 | [2] -0.005

AFF4 (UniProt Q9UHB7)
inactive: lapatinib 0.003 | pictilisib -0.007 | crizotinib -0.033 | [1] 0.011 | duvelisib 0.059 | gandotinib 0.066 | tozasertib 0 | doramapimod 0 | bafetinib 0.05 | [2] 0.001

ABL2 (UniProt P42684)
inactive: lapatinib -0.053 | pictilisib -0.029 | crizotinib 0.367 | [1] -0.216 | duvelisib 0.079 | gandotinib 0.228 | tozasertib 0.273 | doramapimod -0.04 | bafetinib 0.439 | [2] 0

AP4B1 (UniProt Q9Y6B7)
Chain of UniProt Q9Y6B7 (Q9Y6B7 whole entry, looked up): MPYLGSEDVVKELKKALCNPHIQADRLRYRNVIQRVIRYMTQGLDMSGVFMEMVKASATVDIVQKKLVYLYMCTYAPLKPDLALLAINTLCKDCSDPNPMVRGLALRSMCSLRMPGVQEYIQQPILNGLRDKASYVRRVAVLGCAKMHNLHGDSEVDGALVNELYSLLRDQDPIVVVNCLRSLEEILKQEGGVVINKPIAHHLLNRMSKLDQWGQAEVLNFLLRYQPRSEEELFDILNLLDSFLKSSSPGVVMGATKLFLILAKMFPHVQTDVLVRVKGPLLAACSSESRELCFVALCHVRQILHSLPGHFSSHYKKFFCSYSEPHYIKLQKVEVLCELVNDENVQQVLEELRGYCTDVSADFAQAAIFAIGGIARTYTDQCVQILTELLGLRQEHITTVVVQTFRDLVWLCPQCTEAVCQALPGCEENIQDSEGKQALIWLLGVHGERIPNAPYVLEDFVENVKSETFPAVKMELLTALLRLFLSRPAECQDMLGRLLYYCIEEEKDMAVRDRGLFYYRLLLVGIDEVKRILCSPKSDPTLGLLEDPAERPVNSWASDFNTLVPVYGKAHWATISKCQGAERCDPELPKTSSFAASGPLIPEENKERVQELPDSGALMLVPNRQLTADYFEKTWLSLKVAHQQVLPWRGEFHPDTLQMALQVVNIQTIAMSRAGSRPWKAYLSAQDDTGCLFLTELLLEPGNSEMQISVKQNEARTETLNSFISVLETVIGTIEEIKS
inactive: lapatinib 0.064 | pictilisib -0.142 | crizotinib 0.025 | [1] -0.106 | duvelisib -0.058 | gandotinib -0.023 | tozasertib -0.011 | doramapimod 0.019 | bafetinib -0.079 | [2] 0.135

AIF1L (UniProt Q9BQI0)
Chain of UniProt Q9BQI0 (Q9BQI0 whole entry, looked up): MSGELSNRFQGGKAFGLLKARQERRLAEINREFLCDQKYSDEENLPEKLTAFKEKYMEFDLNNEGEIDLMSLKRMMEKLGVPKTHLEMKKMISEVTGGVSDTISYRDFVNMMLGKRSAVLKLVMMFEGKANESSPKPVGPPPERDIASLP
inactive: lapatinib 0.047 | pictilisib 0.046 | crizotinib 0.039 | [1] 0.069 | duvelisib -0.075 | gandotinib -0.171 | tozasertib -0.105 | doramapimod -0.037 | bafetinib -0.122 | [2] 0.101

AP3D1 isoform 5 (UniProt O14617)
inactive: lapatinib 0.008 | pictilisib 0.01 | crizotinib -0.02 | [1] -0.061 | duvelisib 0.023 | gandotinib 0.05 | tozasertib 0.019 | doramapimod 0.059 | bafetinib -0.042 | [2] 0.081

AK2 (UniProt P54819)
inactive: lapatinib 0.058 | pictilisib -0.005 | crizotinib -0.007 | [1] 0.076 | duvelisib -0.031 | gandotinib 0 | tozasertib 0 | doramapimod 0.061 | bafetinib 0.005 | [2] -0.046

ARAF (UniProt P10398)
inactive: lapatinib -0.019 | pictilisib 0.011 | crizotinib -0.041 | [1] -0.045 | duvelisib -0.025 | gandotinib -0.077 | tozasertib -0.007 | doramapimod 0.006 | bafetinib -0.047 | [2] -0.031

ANKRD27 (UniProt Q96NW4)
inactive: lapatinib 0.025 | pictilisib -0.026 | crizotinib -0.095 | [1] -0.03 | duvelisib -0.025 | gandotinib 0.049 | tozasertib 0.002 | doramapimod -0.009 | bafetinib -0.059 | [2] 0.022

ANKRD54 (UniProt Q6NXT1)
Chain of UniProt Q6NXT1 (Q6NXT1 whole entry, looked up): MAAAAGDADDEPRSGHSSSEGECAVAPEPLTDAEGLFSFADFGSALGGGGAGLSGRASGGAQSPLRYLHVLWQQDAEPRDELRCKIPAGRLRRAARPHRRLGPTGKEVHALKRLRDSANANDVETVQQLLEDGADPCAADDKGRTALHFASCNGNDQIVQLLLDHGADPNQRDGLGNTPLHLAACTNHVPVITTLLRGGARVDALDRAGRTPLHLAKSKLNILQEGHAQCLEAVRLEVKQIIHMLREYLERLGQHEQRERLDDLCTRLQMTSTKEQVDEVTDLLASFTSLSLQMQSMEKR
inactive: lapatinib 0.038 | pictilisib -0.008 | crizotinib 0.058 | [1] 0.01 | duvelisib 0.008 | gandotinib 0.049 | tozasertib -0.002 | doramapimod 0.044 | bafetinib -0.029 | [2] -0.007

ARMCX3 (UniProt Q9UH62)
inactive: lapatinib -0.058 | pictilisib 0.005 | crizotinib -0.076 | [1] 0.078 | duvelisib 0.064 | gandotinib -0.064 | tozasertib 0.005 | doramapimod -0.003 | bafetinib -0.044 | [2] 0.032

ARGLU1 (UniProt Q9NWB6)
inactive: lapatinib 0.038 | pictilisib 0.013 | crizotinib 0.043 | [1] -0.062 | duvelisib -0.023 | gandotinib -0.119 | tozasertib 0.045 | doramapimod 0.019 | bafetinib -0.014 | [2] 0.013

ARAP1 (UniProt Q96P48)
inactive: lapatinib -0.022 | pictilisib -0.046 | crizotinib -0.065 | [1] -0.03 | duvelisib -0.002 | gandotinib 0.014 | tozasertib -0.005 | doramapimod 0.063 | bafetinib -0.016 | [2] 0.034

AKT1 (UniProt P31749)
inactive: lapatinib 0.054 | pictilisib 0.002 | crizotinib -0.049 | [1] -0.034 | duvelisib -0.008 | gandotinib -0.048 | tozasertib 0 | doramapimod 0.031 | bafetinib -0.044 | [2] 0.033

ACOX1 isoform 2 (UniProt Q15067)
Chain of UniProt Q15067 (Q15067 whole entry, looked up): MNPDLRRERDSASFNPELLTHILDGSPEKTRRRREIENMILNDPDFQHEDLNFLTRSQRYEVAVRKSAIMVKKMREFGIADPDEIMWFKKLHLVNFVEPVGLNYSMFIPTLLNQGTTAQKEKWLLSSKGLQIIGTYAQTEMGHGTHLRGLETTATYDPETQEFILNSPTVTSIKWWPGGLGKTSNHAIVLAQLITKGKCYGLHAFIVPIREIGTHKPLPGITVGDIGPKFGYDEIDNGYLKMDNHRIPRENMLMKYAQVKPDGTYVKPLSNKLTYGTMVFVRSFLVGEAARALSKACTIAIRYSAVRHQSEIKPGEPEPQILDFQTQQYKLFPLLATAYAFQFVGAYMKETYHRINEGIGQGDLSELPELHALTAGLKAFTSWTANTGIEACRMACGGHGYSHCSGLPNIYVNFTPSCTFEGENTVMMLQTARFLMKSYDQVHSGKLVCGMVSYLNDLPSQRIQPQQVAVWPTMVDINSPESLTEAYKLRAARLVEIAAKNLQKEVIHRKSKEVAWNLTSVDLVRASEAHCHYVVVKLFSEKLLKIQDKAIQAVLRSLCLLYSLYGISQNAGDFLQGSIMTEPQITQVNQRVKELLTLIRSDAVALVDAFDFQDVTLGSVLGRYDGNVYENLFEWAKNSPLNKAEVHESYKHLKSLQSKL
inactive: lapatinib -0.003 | pictilisib -0.003 | crizotinib -0.004 | [1] -0.112 | duvelisib -0.012 | gandotinib 0.167 | tozasertib 0.043 | doramapimod 0.024 | bafetinib -0.01 | [2] 0.054

ADAR isoform 4 (UniProt P55265)
inactive: lapatinib 0.023 | pictilisib -0.135 | crizotinib 0 | [1] 0.01 | duvelisib 0.016 | gandotinib -0.038 | tozasertib 0.016 | doramapimod 0.069 | bafetinib -0.16 | [2] 0.028

ALDH1L2 (UniProt Q3SY69)
Chain of UniProt Q3SY69 (Q3SY69 whole entry, looked up): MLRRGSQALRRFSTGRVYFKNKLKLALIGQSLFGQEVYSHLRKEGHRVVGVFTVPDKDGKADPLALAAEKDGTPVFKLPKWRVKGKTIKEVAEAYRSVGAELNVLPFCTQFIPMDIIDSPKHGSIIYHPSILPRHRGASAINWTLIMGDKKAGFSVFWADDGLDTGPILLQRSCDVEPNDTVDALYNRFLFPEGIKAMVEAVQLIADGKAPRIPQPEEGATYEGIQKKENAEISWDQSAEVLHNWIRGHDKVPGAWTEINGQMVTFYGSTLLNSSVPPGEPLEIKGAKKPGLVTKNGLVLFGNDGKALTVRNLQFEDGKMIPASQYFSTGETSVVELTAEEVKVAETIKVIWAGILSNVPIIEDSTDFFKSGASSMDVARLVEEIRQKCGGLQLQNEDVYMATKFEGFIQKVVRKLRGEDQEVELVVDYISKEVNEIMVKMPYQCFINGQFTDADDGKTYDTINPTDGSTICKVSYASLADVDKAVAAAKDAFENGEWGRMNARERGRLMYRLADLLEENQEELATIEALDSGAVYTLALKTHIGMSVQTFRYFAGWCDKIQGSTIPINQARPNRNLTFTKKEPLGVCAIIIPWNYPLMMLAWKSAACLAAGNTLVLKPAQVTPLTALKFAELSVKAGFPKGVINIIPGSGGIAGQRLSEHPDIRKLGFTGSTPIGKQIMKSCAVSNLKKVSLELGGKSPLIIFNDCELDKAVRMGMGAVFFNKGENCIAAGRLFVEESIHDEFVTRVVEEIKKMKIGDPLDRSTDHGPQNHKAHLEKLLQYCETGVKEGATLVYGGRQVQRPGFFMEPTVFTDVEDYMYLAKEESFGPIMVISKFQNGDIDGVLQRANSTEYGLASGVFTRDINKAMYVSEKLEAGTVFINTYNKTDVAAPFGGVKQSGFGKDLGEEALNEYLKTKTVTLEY
inactive: lapatinib 0.029 | pictilisib -0.01 | crizotinib -0.032 | [1] -0.066 | duvelisib 0.003 | gandotinib 0.039 | tozasertib 0.032 | doramapimod 0.005 | bafetinib -0.029 | [2] 0.083

ANAPC7 (UniProt Q9UJX3)
inactive: lapatinib -0.017 | pictilisib 0.002 | crizotinib -0.029 | [1] -0.009 | duvelisib -0.018 | gandotinib -0.042 | tozasertib -0.019 | doramapimod 0.023 | bafetinib -0.036 | [2] 0.002

ACYP1 (UniProt P07311)
active: [1] 0.236
inactive: lapatinib -0.001 | pictilisib -0.044 | crizotinib 0.024 | duvelisib 0.005 | gandotinib -0.051 | tozasertib 0.016 | doramapimod 0.009 | bafetinib 0.005 | [2] -0.091
